Hit rate of the full screen: of about 330,000 compounds, about 4,100 (1.2%) were called active. Roughly 2% stayed inconclusive and do not appear here. The list comes from a sample in which actives are over-represented; it also holds similar structures and randomly drawn compounds. Values without a mark were called inactive. How the source made its calls: active means max response of -50% or lower; inconclusive means between -30% and -50%; inactive means -30% or higher.
On the % scale 0 is the no-effect control and ±100 the full control effect.

Sequence of Phosphatidylinositol 5-phosphate 4-kinase type-2 alpha (Homo sapiens) (P48426 whole entry, looked up): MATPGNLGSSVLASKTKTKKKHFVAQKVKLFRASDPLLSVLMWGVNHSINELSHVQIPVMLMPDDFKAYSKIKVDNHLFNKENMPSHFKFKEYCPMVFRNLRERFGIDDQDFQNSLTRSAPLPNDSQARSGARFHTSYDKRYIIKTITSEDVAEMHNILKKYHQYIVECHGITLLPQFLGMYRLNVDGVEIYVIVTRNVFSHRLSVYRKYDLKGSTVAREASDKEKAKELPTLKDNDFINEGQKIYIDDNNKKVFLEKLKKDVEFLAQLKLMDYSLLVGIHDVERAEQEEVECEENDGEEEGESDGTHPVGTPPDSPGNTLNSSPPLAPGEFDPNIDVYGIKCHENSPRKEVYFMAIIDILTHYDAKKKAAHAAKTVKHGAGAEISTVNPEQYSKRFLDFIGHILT

This test addresses Phosphatidylinositol 5-phosphate 4-kinase type-2 alpha (Homo sapiens) (UniProt P48426). The experiment in a line: qHTS for Inhibitors of phosphatidylinositol 5-phosphate 4-kinase (PI5P4K). Further: value at the top dose of about 77 µM. Particulars: PI5P4Kalpha enzyme, ADP-Glo luminescence, 60 min; hits give low values. The gist of the method: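 Luminescence from ADP-Glo served as readout of PI5P4Kalpha activity in a qHTS format. Reaction: enzyme, substrate, compound, ATP at 5 microM final, 60 min at RT.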
A general note: In qHTS, concentration-response curves come from the screen itself.
For `O=C(NCC(=O)N1CCCC(C(F)(F)F)C1)c1ccccc1F` (configuration not stated), the max response was 3.2%.

With `COc1ccc(C(C)(O)c2nc(-c3cc(F)cc(F)c3)cs2)cc1` (configuration not stated), the max response is 30.3%.

On to `CC(CNC(=O)Cn1cnc2c(OCc3ccccc3)ncnc21)c1ccccc1` (configuration not stated), for which the max response is 2.34%.

`CC1=NN(c2ccc(Cl)c(C(=O)O)c2)C(=O)/C1=C/c1ccc(-c2ccccc2[N+](=O)[O-])o1`: the max response is -9.29%.

On to `CCCCCCn1c(=O)n2n(c1=O)C[C@]1(OC(=O)NCc3ccc(OC)c(OC)c3)CN(S(=O)(=O)c3ccc(C)cc3)C[C@]1(O)C2`, for which the max response was 3.29%.

Consider `CC(C)c1cc(Cn2c3ccccc3c(=O)n2C(C)Cn2cc(C3CC3)nn2)on1` (configuration not stated), for which the max response was -4.48%.

For `CC1(C)OC(=O)C2=C(C[C@@H](C3CCCC3)O[C@@H]2c2ccc(Cl)cc2)O1`, the max response is 3.13%.

As to `O=C(c1ccc(Cl)s1)N(Cc1nnc(-c2ccccc2Cl)o1)C1CC1`, the max response is 3.41%.

Consider `CC(C)CN1C(=O)CN(S(C)(=O)=O)CC1(C)C(=O)NCc1ccccc1` (configuration not stated), for which the max response was -3.28%.

With `CC1(C)Cc2ccccc2-c2[nH]c(=S)[nH]c(=O)c21`, the max response was -19.7%.

Consider `CCCS(=O)(=O)NC(=O)C1(C)CCCN(C(=O)c2cccs2)C1` (configuration not stated), for which the max response is 5.25%.

As to `FC(F)(F)C1CCCN(c2nsc3ccccc23)C1` (configuration not stated), the max response is -91.2% (active).

In the case of `CS(=O)(=O)c1ccc2nc(NC(=O)C3C4C=CC(C4)C3C(=O)O)sc2c1` (configuration not stated), the max response is -8.9%.

As for `CCCOc1ccc(F)cc1-c1cc(C(=O)Nc2ccc(F)cc2)[nH]n1`, the max response was 0.345%.

Consider `CC(C)C[C@@H](COCc1ccc(Cl)cc1)N1CCN(C(=O)c2ccc(Cl)cc2Cl)CCC1=O`, for which the max response was 15.2%.

As for `O=C(O)c1ccc2c(=O)n3c(nc2c1)/C(=C/c1ccc(Cl)c([N+](=O)[O-])c1)CC3`, the max response is -16.4%.

For `Cc1ccc(N2NC(=O)/C(=C/C=C/c3ccco3)C2=O)cc1C`, the max response is -13.7%.

Turning to `Cc1ccc(NC(=O)Cn2c(C)csc2=O)cc1`, the max response was 6.3%.

Consider `C=CC(=O)Nc1ccc(Nc2ccnc(Nc3ccc(N4CCN(C)CC4)cc3)n2)cc1`, for which the max response was -68.9% (active).

Consider `CN1C2CCC1CC(NC(=O)c1ccc([N+](=O)[O-])cc1)C2` (configuration not stated), for which the max response is 0.848%.

For the compound `N#Cc1c(-c2ccc(Cl)cc2)c2c([nH]c1=S)CCCC2`, the max response was -61.4% (active).

For `Cc1ccc(Cc2c(-c3ccc(Cl)cc3)nc3c4ccccc4ccn23)cc1`, the max response is 19.7%.

These data come from PubChem BioAssay AID652105 (National Center for Advancing Translational Sciences (NCATS), 2013).
